This is a sample that favours compounds with a hit; in the whole collection about 2.8% have one here.
FXN GAA850 act: frataxin GAA850 promoter activation | 0.56% of 360,000 active | HEK293 lucGAA850 FXN promoter luciferase reporter, 24 h; percent of 10 µM SAHA response | activation, % at 6 µM;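 active = activation above the average of all compounds screened plus 3 SD, cutoff fixed separately per campaign, cut at about 7.5% in these data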;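 also: 0% = DMSO wells and 100% = 10 µM SAHA wells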
esBAF inh: inhibitors of esBAF chromatin remodeling in mouse ES cells; Bmi1-luciferase knock-in reporter, 24 h; 100% = twice the neutral-well signal; reporter increase, % at 12.5 µM; 2% of 350,000 active; in the data active = activation above about 40%;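 also: 0% = median of the plate's neutral control wells and 100% = double that signal; a rise in the Bmi1 reporter signal indicates esBAF inhibition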
Wnt bcat act: activates Wnt/beta-catenin signaling in a reporter cell assay | activator, plate reader | 1.2% of 300,000 active | activation, % at 9.35 µM; in the data active = activation above about 30%, passing the limit was not always enough;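 also: 0% = neutral control wells and 100% = positive control wells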
MITF TRPM1 HTS: MITF TRPM1 promoter activation in melanoma cells | SK-MEL-5 TRPM1-promoter luciferase, 24 h; % of positive control, neutral wells = 0 | activation, % at 12.5 µM | 0.75% of 300,000 active | AID 588334;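 active = mean activation of at least 80% with every replicate also reaching 80%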;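 also: 0% = neutral control wells and 100% = parthenolide positive control wells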
An asterisk follows results filed as active.

For C[C@H](CO)N1C[C@H](C)[C@H](CN(C)S(=O)(=O)c2ccc(F)cc2)Oc2cc(C3=CCCCC3)ccc2S1(=O)=O the results were esBAF inh 4.
Screening Cc1ccc(NC(=O)c2ccc(NCc3ccc(F)cc3)nc2)cc1 returned FXN GAA850 act 1, esBAF inh 2, Wnt bcat act -1 and MITF TRPM1 HTS 0.
Screening Nn1c(SCc2c(F)cccc2F)nnc1-c1ccccn1 returned FXN GAA850 act 3, esBAF inh inconclusive and Wnt bcat act 43*.
`N#Cc1c(-c2ccc(F)cc2)c2c([nH]c1=O)-c1ccccc1OC2` gave FXN GAA850 act 1 and Wnt bcat act -2.
Cc1cc(C(=O)Nc2cccc3c2O[C@H](CN(C)Cc2ccc(C(=O)O)cc2)[C@H](C)CN([C@H](C)CO)C3=O)n(C)n1 was read as esBAF inh -1.
Screening CN(c1cccc(NC(=O)Nc2cccc(Cl)c2)c1)S(C)(=O)=O returned FXN GAA850 act -2, esBAF inh 54* and Wnt bcat act -3.
For O=C(OCCc1cc2ccccc2c(=O)o1)c1cccs1 the results were FXN GAA850 act 3, esBAF inh 75*, Wnt bcat act 0 and MITF TRPM1 HTS 93*.
COc1ccc(NC(=O)Nc2cccc3c2O[C@@H](CN(C)S(=O)(=O)c2ccc(Cl)cc2)[C@H](C)CN([C@H](C)CO)C3=O)cc1 was read as esBAF inh 3.
Screening O=C(Nc1cccnc1)c1ccc(-c2ccc(Cl)cc2)o1 returned FXN GAA850 act 1, Wnt bcat act -1 and MITF TRPM1 HTS 34.
CCS(=O)(=O)Nc1ccc2c(c1)C(=O)N(C)C[C@H](OC)[C@H](C)CN(Cc1ccccn1)[C@H](C)CO2 was read as esBAF inh 5.
For CC(C)Cc1cc(C(=O)Nc2cccnc2)no1 the results were FXN GAA850 act 3, esBAF inh 57* and Wnt bcat act 20.
`Cc1ccc(S(=O)(=O)Nc2ccc3c(c2)C(=O)N([C@H](C)CO)C[C@@H](C)[C@H](CN(C)C(=O)Nc2ccc(C(F)(F)F)cc2)O3)cc1` gave esBAF inh 14.
COc1ccc(S(=O)(=O)Nc2ccc3c(c2)OC[C@@H](C)N(C)C[C@@H](C)[C@H](OC)CN(C)C3=O)cc1 was read as esBAF inh 5.
Screening CCNc1nc(-c2ccc(Cl)cc2)cs1 returned FXN GAA850 act 2, esBAF inh 90* and MITF TRPM1 HTS 111*.
Screening S=C(Nc1ccc(Cl)cc1)NC1CCCCC1 returned FXN GAA850 act 0, esBAF inh 33, Wnt bcat act 9 and MITF TRPM1 HTS 37.
Screening CCCNC(=O)N(C)C[C@H]1Oc2ncc(C#CC3(O)CCCC3)cc2C(=O)N([C@H](C)CO)C[C@H]1C returned esBAF inh 3.
Screening O=C(NCC[C@@H]1CC[C@H](NC(=O)C2CCC2)[C@H](CO)O1)c1cc(Cl)cc(Cl)c1 returned esBAF inh 1.
Screening COc1ccc2cc(C3=CCCCC3)ncc2c1 returned FXN GAA850 act 3, esBAF inh 8, Wnt bcat act 42* and MITF TRPM1 HTS 31.
O=C(NC1=NCCS1)c1ccc(C(F)(F)F)cc1 was read as FXN GAA850 act 5, esBAF inh 53*, Wnt bcat act 7 and MITF TRPM1 HTS 87*.
For COc1ccc(CNC(=O)c2nc(S(=O)(=O)Cc3ccccc3)ncc2Cl)cc1 the results were FXN GAA850 act 6, esBAF inh 10, Wnt bcat act -5 and MITF TRPM1 HTS -68.
Screening O=C(/C=C/c1ccc2c(c1)OCO2)c1ccccn1 returned FXN GAA850 act 3, esBAF inh 38* and Wnt bcat act -1.
Screening Fc1cc(Br)ccc1COc1ccc(-c2nnco2)cc1 returned FXN GAA850 act 5, esBAF inh 55*, Wnt bcat act 22 and MITF TRPM1 HTS 119*.
For C[C@H](CO)N1C[C@H](C)[C@H](CN(C)C(=O)Nc2ccc3c(c2)OCO3)Oc2c(NC(=O)C3CCOCC3)cccc2C1=O the results were esBAF inh 1.
CCOc1ccccc1N1Cc2ccccc2C1 was read as FXN GAA850 act 0, esBAF inh -4, Wnt bcat act -10 and MITF TRPM1 HTS -8.
`O=C(c1cc(Br)c(Br)s1)N1CCc2ccccc2C1` gave FXN GAA850 act 2, esBAF inh 42*, Wnt bcat act 8 and MITF TRPM1 HTS 15.
`Cc1ccsc1C1NC(=O)c2c(sc3c2CCCC3)N1` (stereo unspecified) gave FXN GAA850 act 3, esBAF inh 50* and MITF TRPM1 HTS 52.
C[C@@H]1CN([C@@H](C)CO)C(=O)c2cc(NS(=O)(=O)c3ccc(Cl)cc3)ccc2O[C@@H]1CN(C)Cc1ccc(C(=O)Nc2ccccc2N)cc1 was read as esBAF inh -22.
For O=C(C=Cc1ccc2c(c1)OCO2)C=Cc1ccc2c(c1)OCO2 the results were FXN GAA850 act -2 and Wnt bcat act 0.
CCCOc1ccc2c(C)c(CC(=O)OC)c(=O)oc2c1 was read as FXN GAA850 act 2, esBAF inh 68* and MITF TRPM1 HTS 125*.
Screening CCC(=O)n1nc(-c2ccc(Cl)cc2)nc1SC returned FXN GAA850 act 3, esBAF inh 71*, Wnt bcat act 40* and MITF TRPM1 HTS 64.
`O=C(N/N=C/c1c[nH]c2ccccc12)c1ccc2c(c1)OCCO2` gave FXN GAA850 act -2, esBAF inh 51* and Wnt bcat act 2.
For COC1CCN(C(=O)c2ccc3oc(C(C)C)nc3c2)CC1 the results were FXN GAA850 act 1, esBAF inh 8, Wnt bcat act 2 and MITF TRPM1 HTS 10.
For COc1ccc(NC(=O)/C(=C\c2ccc3c(c2)OCO3)NC(C)=O)cc1 the results were FXN GAA850 act 3, Wnt bcat act 47* and MITF TRPM1 HTS -1.
For COc1ccc(-c2coc3cc(O[C@@H]4O[C@H](CO)[C@@H](O)[C@H](O)[C@H]4O)c(OC)cc3c2=O)cc1 the results were FXN GAA850 act 2, esBAF inh 47*, Wnt bcat act 25 and MITF TRPM1 HTS 46.
`O=C(Oc1coc(CSc2ncccn2)cc1=O)c1ccc(Br)o1` gave FXN GAA850 act 1, Wnt bcat act -1 and MITF TRPM1 HTS -13.
Screening CCCNC(=O)Nc1ccc2c(c1)OC[C@@H](C)N(C(=O)C1CCOCC1)C[C@@H](C)[C@@H](OC)CN(C)C2=O returned esBAF inh -4.
O=[N+]([O-])c1ccc(N/N=C/c2cccc(O)c2)cc1 was read as FXN GAA850 act -1, esBAF inh 16, Wnt bcat act 2 and MITF TRPM1 HTS 58.
Screening CC(C)c1cc2cc3ccc(=O)oc3cc2o1 returned FXN GAA850 act 2, esBAF inh 52*, Wnt bcat act -2 and MITF TRPM1 HTS 94*.
For O=C(c1cc(-c2ccc(Cl)cc2Cl)on1)N1CCCCCC1 the results were FXN GAA850 act 2, esBAF inh -8, Wnt bcat act 33* and MITF TRPM1 HTS 42.
For CCCn1cnc2c(SCc3ccccc3F)nc(N)nc21 the results were FXN GAA850 act 2, esBAF inh 53*, Wnt bcat act -1 and MITF TRPM1 HTS 61.

Screening data as filed in PubChem BioAssay.
